Results from paper PMC7862700, “An all-to-all approach to the identification of sequence-specific readers for epigenetic DNA modifications on cytosine”.

What was measured:
Assay in all cases: DAPPL (digital affinity profiling via proximity ligation, sequencing); 10 mM Tris-HCl pH 7.5, 50 mM NaCl, 1 mM DTT, 4% glycerol, room temperature, 30 min; GST-TFs on glutathione beads, 16-mer random dsDNA library, 0.1% formaldehyde crosslink after washing; high values mean tight binding
Conditions in all cases: protein: recombinant; tags: N-terminal GST; dsDNA, one strand shown
[1] = biological target: T1, FLI1 (Homo sapiens, UniProt Q01543 1-452)
T1 sequence: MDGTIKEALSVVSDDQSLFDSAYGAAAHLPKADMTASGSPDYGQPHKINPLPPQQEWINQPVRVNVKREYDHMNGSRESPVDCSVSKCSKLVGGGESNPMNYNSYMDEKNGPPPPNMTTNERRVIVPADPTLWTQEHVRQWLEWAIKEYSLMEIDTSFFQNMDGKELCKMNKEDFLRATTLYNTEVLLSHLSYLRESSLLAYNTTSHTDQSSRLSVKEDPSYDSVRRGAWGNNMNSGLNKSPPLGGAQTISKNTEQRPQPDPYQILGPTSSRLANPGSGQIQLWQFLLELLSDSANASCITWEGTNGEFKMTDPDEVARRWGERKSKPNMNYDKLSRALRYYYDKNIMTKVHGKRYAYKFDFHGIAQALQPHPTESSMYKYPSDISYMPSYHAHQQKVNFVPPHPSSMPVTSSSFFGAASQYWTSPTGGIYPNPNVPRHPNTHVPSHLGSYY
Outline: (§1)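 Pools were built from human transcription factors expressed in yeast as GST fusions, captured on glutathione beads and DNA-barcoded, along with a tag-only sample. Incubation with 200 nmole of a 16-mer random double-stranded DNA library lasted 30 min at room temperature in Tris/NaCl/DTT/glycerol buffer, and was followed by washing, 0.1% formaldehyde crosslinking, proximity ligation, PCR amplification and Illumina NextSeq500 sequencing. Binding signal is the quotient of each hexamer's read frequency for a factor and its frequency for the tag-only sample.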

[2] = biological target: T2, ELK1 (Homo sapiens, UniProt P19419 1-428)
T2 sequence: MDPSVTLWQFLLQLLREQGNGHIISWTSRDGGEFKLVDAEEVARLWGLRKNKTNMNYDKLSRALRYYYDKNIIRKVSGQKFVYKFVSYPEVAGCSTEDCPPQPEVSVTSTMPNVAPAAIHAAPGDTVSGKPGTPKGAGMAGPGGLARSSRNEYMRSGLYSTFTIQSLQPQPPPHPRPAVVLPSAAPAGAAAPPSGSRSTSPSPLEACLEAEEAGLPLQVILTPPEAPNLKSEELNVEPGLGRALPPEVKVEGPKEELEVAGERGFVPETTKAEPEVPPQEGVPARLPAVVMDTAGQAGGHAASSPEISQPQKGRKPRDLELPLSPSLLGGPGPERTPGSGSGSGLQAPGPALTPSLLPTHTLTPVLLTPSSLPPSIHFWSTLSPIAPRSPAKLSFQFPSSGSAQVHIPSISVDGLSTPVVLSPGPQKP
Outline: as §1

[3] = biological target: T3, GABPA (Homo sapiens, UniProt Q06546 1-454)
T3 sequence: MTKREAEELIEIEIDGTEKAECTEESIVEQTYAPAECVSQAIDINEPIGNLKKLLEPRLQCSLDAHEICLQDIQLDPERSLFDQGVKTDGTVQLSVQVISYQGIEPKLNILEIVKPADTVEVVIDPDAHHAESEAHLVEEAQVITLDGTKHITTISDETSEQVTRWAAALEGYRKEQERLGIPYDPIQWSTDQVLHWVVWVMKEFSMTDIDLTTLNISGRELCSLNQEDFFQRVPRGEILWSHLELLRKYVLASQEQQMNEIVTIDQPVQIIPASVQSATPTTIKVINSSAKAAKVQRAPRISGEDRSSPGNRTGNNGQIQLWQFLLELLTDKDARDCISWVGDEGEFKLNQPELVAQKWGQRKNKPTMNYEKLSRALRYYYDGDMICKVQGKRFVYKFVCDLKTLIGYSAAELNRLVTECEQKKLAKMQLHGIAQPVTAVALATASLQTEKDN
Outline: as §1

[4] = biological target: T4, ERG (Homo sapiens, UniProt P11308 1-479)
T4 sequence: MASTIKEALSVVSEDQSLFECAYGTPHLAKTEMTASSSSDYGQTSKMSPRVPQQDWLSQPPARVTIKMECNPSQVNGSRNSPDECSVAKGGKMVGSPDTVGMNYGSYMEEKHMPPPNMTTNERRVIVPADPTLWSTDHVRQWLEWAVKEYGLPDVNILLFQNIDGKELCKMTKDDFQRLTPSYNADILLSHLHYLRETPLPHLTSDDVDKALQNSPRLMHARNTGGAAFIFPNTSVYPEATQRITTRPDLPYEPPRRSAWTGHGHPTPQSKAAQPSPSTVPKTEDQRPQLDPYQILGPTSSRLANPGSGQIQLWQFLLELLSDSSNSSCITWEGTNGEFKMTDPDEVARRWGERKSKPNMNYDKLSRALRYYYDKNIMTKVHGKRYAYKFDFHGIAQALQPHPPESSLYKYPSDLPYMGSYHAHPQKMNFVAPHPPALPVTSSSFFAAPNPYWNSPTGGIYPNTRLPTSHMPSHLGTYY
Outline: as §1

[5] = biological target: ELF1 (Homo sapiens, UniProt P32519 1-619)
ELF1, sequence (P32519 whole entry): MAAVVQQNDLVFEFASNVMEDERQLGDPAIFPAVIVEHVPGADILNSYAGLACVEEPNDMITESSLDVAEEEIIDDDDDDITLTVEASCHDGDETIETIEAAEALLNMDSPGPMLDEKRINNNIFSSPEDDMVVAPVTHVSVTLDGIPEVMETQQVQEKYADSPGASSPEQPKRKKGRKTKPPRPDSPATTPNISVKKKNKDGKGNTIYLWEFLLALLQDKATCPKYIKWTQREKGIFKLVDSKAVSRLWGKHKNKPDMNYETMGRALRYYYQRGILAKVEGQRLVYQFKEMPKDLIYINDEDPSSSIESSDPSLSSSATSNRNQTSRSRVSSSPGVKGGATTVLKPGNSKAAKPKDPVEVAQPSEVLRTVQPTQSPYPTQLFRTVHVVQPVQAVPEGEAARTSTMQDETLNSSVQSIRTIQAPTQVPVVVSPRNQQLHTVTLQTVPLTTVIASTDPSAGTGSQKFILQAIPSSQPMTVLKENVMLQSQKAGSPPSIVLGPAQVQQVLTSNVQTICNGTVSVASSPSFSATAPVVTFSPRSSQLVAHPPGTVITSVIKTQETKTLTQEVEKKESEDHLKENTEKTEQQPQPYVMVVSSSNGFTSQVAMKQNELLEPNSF
Outline: as §1

[6] = biological target: T5, EHF (Homo sapiens, UniProt Q9NZC4 1-300)
T5 sequence: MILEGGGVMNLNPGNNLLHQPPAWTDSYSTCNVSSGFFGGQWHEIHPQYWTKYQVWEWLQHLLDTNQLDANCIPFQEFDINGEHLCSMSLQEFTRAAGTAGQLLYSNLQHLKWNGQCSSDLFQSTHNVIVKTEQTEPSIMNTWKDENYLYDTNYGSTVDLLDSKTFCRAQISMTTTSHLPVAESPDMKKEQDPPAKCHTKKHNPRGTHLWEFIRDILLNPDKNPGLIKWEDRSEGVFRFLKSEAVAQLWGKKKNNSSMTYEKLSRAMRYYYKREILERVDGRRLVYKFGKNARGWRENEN
Outline: as §1

[7] = biological target: SPI1 (Homo sapiens, UniProt P17947 1-270)
Outline: as §1

[8] = biological target: SPIB (Homo sapiens, UniProt Q01892 1-262)
SPIB, sequence (Q01892 whole entry): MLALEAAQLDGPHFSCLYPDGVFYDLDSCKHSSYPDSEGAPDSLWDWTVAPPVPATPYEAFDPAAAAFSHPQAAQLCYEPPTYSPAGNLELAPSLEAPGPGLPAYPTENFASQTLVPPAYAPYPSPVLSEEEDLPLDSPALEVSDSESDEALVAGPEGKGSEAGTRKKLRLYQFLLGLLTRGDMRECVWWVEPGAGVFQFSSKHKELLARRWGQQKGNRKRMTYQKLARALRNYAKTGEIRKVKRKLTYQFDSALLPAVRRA
Outline: as §1

[9] = biological target: T6, ELK3 (Homo sapiens, UniProt P41970 1-407)
T6 sequence: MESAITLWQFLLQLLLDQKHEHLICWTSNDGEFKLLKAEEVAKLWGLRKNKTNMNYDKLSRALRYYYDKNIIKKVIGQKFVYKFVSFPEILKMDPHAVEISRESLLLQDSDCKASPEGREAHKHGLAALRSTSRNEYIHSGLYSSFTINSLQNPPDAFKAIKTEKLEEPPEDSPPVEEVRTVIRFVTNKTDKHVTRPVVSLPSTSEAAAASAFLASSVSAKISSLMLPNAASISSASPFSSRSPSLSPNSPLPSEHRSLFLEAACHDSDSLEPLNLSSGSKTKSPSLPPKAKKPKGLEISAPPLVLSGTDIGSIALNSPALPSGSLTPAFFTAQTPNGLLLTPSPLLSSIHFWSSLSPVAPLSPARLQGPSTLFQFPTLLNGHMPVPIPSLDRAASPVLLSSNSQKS
Outline: as §1

[10] = biological target: T7, FEV (Homo sapiens, UniProt Q99581 1-238)
T7 sequence: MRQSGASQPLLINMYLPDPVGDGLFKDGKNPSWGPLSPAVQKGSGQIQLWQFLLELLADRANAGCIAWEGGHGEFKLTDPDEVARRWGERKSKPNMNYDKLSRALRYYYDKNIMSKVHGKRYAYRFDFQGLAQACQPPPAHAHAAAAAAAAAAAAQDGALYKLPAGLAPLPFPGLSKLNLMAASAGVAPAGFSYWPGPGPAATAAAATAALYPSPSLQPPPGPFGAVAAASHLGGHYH
Outline: as §1

[11] = biological target: ETV5 (Homo sapiens, UniProt P41161 1-510)
ETV5, sequence (P41161 whole entry): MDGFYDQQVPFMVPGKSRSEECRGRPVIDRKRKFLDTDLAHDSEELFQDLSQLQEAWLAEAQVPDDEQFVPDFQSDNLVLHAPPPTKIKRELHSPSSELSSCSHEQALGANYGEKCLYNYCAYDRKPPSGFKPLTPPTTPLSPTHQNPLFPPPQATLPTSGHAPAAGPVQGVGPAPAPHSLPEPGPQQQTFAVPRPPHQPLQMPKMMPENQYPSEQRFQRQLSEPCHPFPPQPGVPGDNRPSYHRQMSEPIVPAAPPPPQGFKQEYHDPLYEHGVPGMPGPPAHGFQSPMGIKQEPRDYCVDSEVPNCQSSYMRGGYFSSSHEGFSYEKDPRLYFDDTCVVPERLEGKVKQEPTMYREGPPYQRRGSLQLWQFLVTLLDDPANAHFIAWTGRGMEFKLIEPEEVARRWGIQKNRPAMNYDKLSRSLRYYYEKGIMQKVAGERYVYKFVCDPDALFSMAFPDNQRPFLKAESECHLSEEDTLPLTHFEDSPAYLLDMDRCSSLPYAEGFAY
Outline: as §1

[12] = biological target: T8, SPIC (Homo sapiens, UniProt Q8N5J4 1-248)
T8 sequence: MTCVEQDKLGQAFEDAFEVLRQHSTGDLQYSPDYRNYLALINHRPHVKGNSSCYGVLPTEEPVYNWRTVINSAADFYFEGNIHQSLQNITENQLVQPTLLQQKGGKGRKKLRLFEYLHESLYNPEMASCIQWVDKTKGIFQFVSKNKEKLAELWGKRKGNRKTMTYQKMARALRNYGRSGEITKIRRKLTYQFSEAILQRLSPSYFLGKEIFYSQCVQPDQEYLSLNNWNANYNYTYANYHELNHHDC
Outline: as §1

[13] = biological target: ELF4 (Homo sapiens, UniProt Q99607 1-663)
ELF4, sequence (Q99607 whole entry): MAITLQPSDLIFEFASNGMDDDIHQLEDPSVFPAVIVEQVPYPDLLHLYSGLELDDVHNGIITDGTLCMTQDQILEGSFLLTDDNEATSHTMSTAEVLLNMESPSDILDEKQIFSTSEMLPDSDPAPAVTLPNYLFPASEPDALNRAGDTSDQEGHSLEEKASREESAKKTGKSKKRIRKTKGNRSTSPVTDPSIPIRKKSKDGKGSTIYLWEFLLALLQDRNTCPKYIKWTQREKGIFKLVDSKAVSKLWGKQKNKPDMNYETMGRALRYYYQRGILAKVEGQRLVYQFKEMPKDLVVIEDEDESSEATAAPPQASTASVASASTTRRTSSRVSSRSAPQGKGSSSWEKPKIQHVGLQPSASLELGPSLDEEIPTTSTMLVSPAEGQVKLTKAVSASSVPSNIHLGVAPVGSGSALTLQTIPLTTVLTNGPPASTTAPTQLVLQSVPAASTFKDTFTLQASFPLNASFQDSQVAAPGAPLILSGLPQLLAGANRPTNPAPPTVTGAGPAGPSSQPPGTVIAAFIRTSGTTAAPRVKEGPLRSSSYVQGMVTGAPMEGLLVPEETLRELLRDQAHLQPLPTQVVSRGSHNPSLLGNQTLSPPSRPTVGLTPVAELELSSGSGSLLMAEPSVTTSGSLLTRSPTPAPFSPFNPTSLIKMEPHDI
Outline: as §1

[14] = biological target: T9, ELK4 (Homo sapiens, UniProt P28324-2 1-405)
T9 sequence: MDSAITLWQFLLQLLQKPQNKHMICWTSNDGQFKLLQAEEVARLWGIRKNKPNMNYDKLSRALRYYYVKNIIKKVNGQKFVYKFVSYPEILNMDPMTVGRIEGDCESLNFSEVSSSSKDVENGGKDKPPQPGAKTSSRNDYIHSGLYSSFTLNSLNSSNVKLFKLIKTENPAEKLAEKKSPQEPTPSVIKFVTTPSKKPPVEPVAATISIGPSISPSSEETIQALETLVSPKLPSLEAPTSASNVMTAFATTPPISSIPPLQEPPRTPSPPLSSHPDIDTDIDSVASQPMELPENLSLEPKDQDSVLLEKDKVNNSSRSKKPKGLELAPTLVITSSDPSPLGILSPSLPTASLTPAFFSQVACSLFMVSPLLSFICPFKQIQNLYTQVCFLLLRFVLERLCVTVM
Outline: as §1

[15] = biological target: T10, ETV2 (Homo sapiens, UniProt O00321 1-342)
T10 sequence: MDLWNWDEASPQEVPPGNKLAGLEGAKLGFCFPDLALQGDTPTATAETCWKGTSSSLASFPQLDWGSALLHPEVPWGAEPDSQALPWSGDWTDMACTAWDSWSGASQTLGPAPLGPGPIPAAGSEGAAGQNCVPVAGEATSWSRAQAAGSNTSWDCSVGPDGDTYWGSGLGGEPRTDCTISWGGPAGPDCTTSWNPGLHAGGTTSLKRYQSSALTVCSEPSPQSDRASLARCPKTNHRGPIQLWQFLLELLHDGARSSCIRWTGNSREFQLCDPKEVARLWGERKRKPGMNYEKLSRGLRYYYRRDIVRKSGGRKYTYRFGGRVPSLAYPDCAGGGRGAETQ
Outline: as §1

[16] = biological target: T11, ELF3 (Homo sapiens, UniProt P78545 1-371)
T11 sequence: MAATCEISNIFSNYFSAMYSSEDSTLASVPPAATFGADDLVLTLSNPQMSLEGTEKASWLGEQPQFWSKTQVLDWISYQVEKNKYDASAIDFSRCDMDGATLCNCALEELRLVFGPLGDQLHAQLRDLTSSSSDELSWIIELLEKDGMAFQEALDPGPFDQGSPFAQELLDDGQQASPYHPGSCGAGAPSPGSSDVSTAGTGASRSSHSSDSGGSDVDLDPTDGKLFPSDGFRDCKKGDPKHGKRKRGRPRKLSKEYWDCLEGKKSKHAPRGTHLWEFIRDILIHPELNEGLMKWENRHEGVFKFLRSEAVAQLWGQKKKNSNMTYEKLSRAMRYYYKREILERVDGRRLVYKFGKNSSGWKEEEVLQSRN
Outline: as §1

[17] = biological target: ETV1 (Homo sapiens, UniProt P50549 1-477)
ETV1, sequence (P50549 whole entry): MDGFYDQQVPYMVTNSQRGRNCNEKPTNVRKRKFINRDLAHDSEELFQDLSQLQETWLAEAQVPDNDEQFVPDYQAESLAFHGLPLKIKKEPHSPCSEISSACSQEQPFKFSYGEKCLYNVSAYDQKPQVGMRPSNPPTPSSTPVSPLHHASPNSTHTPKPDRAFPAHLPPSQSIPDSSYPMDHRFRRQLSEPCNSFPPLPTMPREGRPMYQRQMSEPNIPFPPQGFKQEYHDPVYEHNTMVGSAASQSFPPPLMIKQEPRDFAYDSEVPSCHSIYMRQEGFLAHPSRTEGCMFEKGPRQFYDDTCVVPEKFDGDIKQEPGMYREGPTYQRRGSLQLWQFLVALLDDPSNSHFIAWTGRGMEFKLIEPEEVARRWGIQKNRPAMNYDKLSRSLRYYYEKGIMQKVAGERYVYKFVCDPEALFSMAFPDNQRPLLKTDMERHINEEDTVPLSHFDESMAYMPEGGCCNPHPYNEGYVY
Outline: as §1

CACGCC
binding signal [1]: 1.12 fold enrichment (6-mer frequency, TF over GST control) | binding signal [2]: 1.25 fold enrichment (6-mer frequency, TF over GST control) | binding signal [3]: 1.27 fold enrichment (6-mer frequency, TF over GST control) | binding signal [4]: 1.29 fold enrichment (6-mer frequency, TF over GST control) | binding signal [5]: 1.26 fold enrichment (6-mer frequency, TF over GST control) | binding signal [6]: 1.18 fold enrichment (6-mer frequency, TF over GST control) | binding signal [7]: 1.2 fold enrichment (6-mer frequency, TF over GST control) | binding signal [8]: 1.15 fold enrichment (6-mer frequency, TF over GST control) | binding signal [9]: 1.22 fold enrichment (6-mer frequency, TF over GST control) | binding signal [10]: 1.19 fold enrichment (6-mer frequency, TF over GST control) | binding signal [11]: 1.17 fold enrichment (6-mer frequency, TF over GST control) | binding signal [12]: 1.01 fold enrichment (6-mer frequency, TF over GST control) | binding signal [13]: 1.25 fold enrichment (6-mer frequency, TF over GST control) | binding signal [14]: 1.24 fold enrichment (6-mer frequency, TF over GST control) | binding signal [15]: 1.22 fold enrichment (6-mer frequency, TF over GST control) | binding signal [16]: 1.27 fold enrichment (6-mer frequency, TF over GST control) | binding signal [17]: 1.19 fold enrichment (6-mer frequency, TF over GST control)
